Assay results as given in PubChem BioAssay (NCATS).
Records with an inconclusive call do not appear. A call without a number means that no potency is given here. Values without a mark were called inactive. Active and inactive are the calls of the source. The call rests on the fitted dose curve; in most records, active means well fitted inhibition curve with a large enough effect; inconclusive means small, poorly fitted or top-dose-only effect; inactive means flat fitted curve, though single readings scatter.

Key:
[1] = tested on: JCK; assay: qHTS profiling for inhibitors of Plasmodium falciparum proliferation (AID 504749); further: potency means the concentration at half of the fitted maximal effect; conditions: P. falciparum in erythrocytes, SYBR Green DNA, 72 h; series mostly up to 28.7 µM
Outline: (§1)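 Fluorescence of SYBR Green-bound parasite DNA, read at 485/535 nm, served as the growth measure. Infected erythrocytes were cultured with compound 72 h; artemisinin (0.29 uM) and DMSO wells defined the normalization range.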

[2] = tested on: N140; assay: as above; conditions: P. falciparum in erythrocytes, SYBR Green DNA, 72 h; series mostly up to 28.7 µM
Outline: as §1

[3] = tested on: P93_24; assay: as above; conditions: P. falciparum in erythrocytes, SYBR Green DNA, 72 h; series mostly up to 28.7 µM
Outline: as §1

[4] = tested on: P94_40; assay: as above; conditions: P. falciparum in erythrocytes, SYBR Green DNA, 72 h; series mostly up to 28.7 µM
Outline: as §1

[5] = tested on: PAD; assay: as above; conditions: P. falciparum in erythrocytes, SYBR Green DNA, 72 h; series mostly up to 28.7 µM
Outline: as §1

[6] = tested on: PC15; assay: as above; conditions: P. falciparum in erythrocytes, SYBR Green DNA, 72 h; series mostly up to 28.7 µM
Outline: as §1

[7] = tested on: PC49; assay: as above; conditions: P. falciparum in erythrocytes, SYBR Green DNA, 72 h; series mostly up to 28.7 µM
Outline: as §1

[8] = tested on: SC27B; assay: as above; conditions: P. falciparum in erythrocytes, SYBR Green DNA, 72 h; series mostly up to 28.7 µM
Outline: as §1

[9] = tested on: TAB109; assay: as above; conditions: P. falciparum in erythrocytes, SYBR Green DNA, 72 h; series mostly up to 28.7 µM
Outline: as §1

[10] = tested on: TAB165; assay: as above; conditions: P. falciparum in erythrocytes, SYBR Green DNA, 72 h; series mostly up to 28.7 µM
Outline: as §1

[11] = tested on: CRL-7250; assay: Cytotoxic Profiling of Annotated Libraries Using Quantitative High-Throughput Screening (AID 1296008); conditions: Five cell lines viability, CellTiter-Glo ATP luminescence, 48-72 h; max response: active compounds read low; further: potency means the concentration at half of the fitted maximal effect
Outline: (§2)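 Compounds were pin-transferred onto cells and incubated 48 or 72 hr at 37 degree Celsius, 95% humidity. CellTiter-Glo was added, plates sat 10 min at room temperature, then ATP-coupled luminescence was imaged as the viability read-out.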

[12] = tested on: HEK293; assay: as above; conditions: Five cell lines viability, CellTiter-Glo ATP luminescence, 48-72 h; max response: active compounds read low
Outline: as §2

[13] = tested on: HaCat; assay: as above; conditions: Five cell lines viability, CellTiter-Glo ATP luminescence, 48-72 h; max response: active compounds read low
Outline: as §2

[14] = tested on: KB-3-1; assay: as above; conditions: Five cell lines viability, CellTiter-Glo ATP luminescence, 48-72 h; max response: active compounds read low
Outline: as §2

[15] = tested on: NIH3T3; assay: as above; conditions: Five cell lines viability, CellTiter-Glo ATP luminescence, 48-72 h; max response: active compounds read low
Outline: as §2

[16] = tested on: PC26; assay: qHTS profiling for inhibitors of Plasmodium falciparum proliferation (AID 504749); further: potency means the concentration at half of the fitted maximal effect; conditions: P. falciparum in erythrocytes, SYBR Green DNA, 72 h; series mostly up to 28.7 µM
Outline: as §1

[17] = tested on: TAB113; assay: as above; conditions: P. falciparum in erythrocytes, SYBR Green DNA, 72 h; series mostly up to 28.7 µM
Outline: as §1

[18] = tested on: W2; assay: as above; conditions: P. falciparum in erythrocytes, SYBR Green DNA, 72 h; series mostly up to 28.7 µM
Outline: as §1

[19] = tested on: HEK293T; assay: qHTS assay to identify novel small-molecules to repurpose for Merkel cell carcinoma treatment (AID 1296009); conditions: MCC and control cell lines, CellTiter-Glo viability, 72 h; at 44.8 µM (top of the series) unless noted
Outline: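 Luminescence from CellTiter-Glo, read 10 min after addition at room temperature, reported viability following a 72 hr, 37 degree celsius treatment with NPC or MIPE compounds in titration; values normalized to plate controls.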
Further: nearly all actives have a fitted effect of over 60% in size.

SMILES: C[n+]1cc2c3c(ccc2c2ccc4cc5c(cc4c21)OCO5)OCO3
- Potency [1]: inactive
- Potency [2]: inactive
- Potency [3]: inactive
- Potency [4]: inactive
- Potency [5]: inactive
- Potency [6]: inactive
- Potency [7]: inactive
- Potency [8]: inactive
- Potency [9]: inactive
- Potency [10]: inactive
- Potency [11]: 1.84 µM (active)
- Potency [12]: 1.16 µM (active)
- Potency [13]: 2.59 µM (active)
- max response [14]: -95.7%
- Potency [15]: 4.61 µM (active)

SMILES: NC(=O)N1c2ccccc2C=Cc2ccccc21
- Potency [1]: inactive
- Potency [2]: inactive
- Potency [3]: inactive
- Potency [5]: inactive
- Potency [6]: inactive
- Potency [16]: inactive
- Potency [7]: inactive
- Potency [8]: inactive
- Potency [9]: inactive
- Potency [17]: inactive
- Potency [10]: inactive
- Potency [18]: inactive
- outcome [11]: inactive
- max response [12]: 2.7%
- max response [13]: -8.83%
- max response [14]: -5.38%
- max response [15]: 2.27%

SMILES: COC(=O)C1=C(C)NC(C)=C(C(=O)OCCN(C)Cc2ccccc2)C1c1cccc([N+](=O)[O-])c1 (centres undefined)
- Potency [11]: 21.1 µM (active)
- Potency [12]: 11.9 µM (active)
- max response [14]: -10.4%
- Potency [15]: 26.6 µM (active)

SMILES: CN1C[C@H](C(=O)N[C@]2(C)O[C@@]3(O)[C@@H]4CCCN4C(=O)[C@H](Cc4ccccc4)N3C2=O)C[C@@H]2c3cccc4[nH]cc(c34)C[C@H]21
- Potency [16]: 1.2 µM (active)
- Potency [18]: 1.51 µM (active)
- outcome [11]: inactive
- Potency [12]: 10.6 µM (active)
- max response [13]: -5.88%
- max response [14]: 0.239%

SMILES: O=C(O)CN(CCN(CC(=O)O)CC(=O)O)CCN(CC(=O)O)CC(=O)O
- Potency [1]: inactive
- Potency [2]: inactive
- Potency [3]: inactive
- Potency [4]: inactive
- Potency [5]: inactive
- Potency [6]: inactive
- Potency [16]: inactive
- Potency [7]: inactive
- Potency [8]: inactive
- Potency [9]: inactive
- Potency [17]: inactive
- Potency [10]: inactive
- Potency [18]: inactive
- max response [11]: -4.18%
- outcome [12]: inactive
- max response [13]: -15.5%
- max response [14]: 28.9%
- outcome [19]: inactive [at 17.4 µM]

SMILES: CC(C)[N+](C)(CCOC(=O)C1c2ccccc2Oc2ccccc21)C(C)C
- Potency [1]: inactive
- Potency [6]: inactive
- Potency [16]: inactive
- Potency [7]: inactive
- max response [11]: -3.69%
- max response [12]: -1.62%
- max response [13]: -8.6%
- max response [14]: -0.425%
- outcome [15]: inactive

SMILES: Cc1ccc(S(=O)(=O)NC(=O)NN2CCCCCC2)cc1
- Potency [1]: inactive
- Potency [2]: inactive
- Potency [3]: inactive
- Potency [5]: inactive
- Potency [6]: inactive
- Potency [16]: inactive
- Potency [7]: inactive
- Potency [8]: inactive
- Potency [9]: inactive
- Potency [17]: inactive
- Potency [10]: inactive
- Potency [18]: inactive
- outcome [11]: inactive
- max response [12]: -0.0062%
- max response [13]: 3.13%
- max response [14]: 3.88%
- max response [15]: 0.771%

SMILES: Cc1ccc(=O)n(-c2ccccc2)c1
- Potency [1]: inactive
- Potency [2]: inactive
- Potency [3]: inactive
- Potency [4]: inactive
- Potency [6]: inactive
- Potency [16]: inactive
- Potency [7]: inactive
- Potency [8]: inactive
- Potency [9]: inactive
- Potency [17]: inactive
- Potency [10]: inactive
- Potency [18]: inactive
- max response [11]: -4.72%
- max response [12]: 4.05%
- max response [13]: 3.39%
- max response [14]: 4.11%
- max response [15]: -3.29%

SMILES: Cc1cc(C)c(/C=C2\C(=O)Nc3ccccc32)[nH]1
- Potency [1]: inactive
- Potency [2]: inactive
- Potency [3]: inactive
- Potency [4]: inactive
- Potency [5]: inactive
- Potency [6]: inactive
- Potency [16]: inactive
- Potency [7]: inactive
- Potency [8]: inactive
- Potency [9]: inactive
- Potency [17]: inactive
- Potency [10]: inactive
- Potency [18]: inactive
- max response [11]: -6.15%
- outcome [12]: inactive
- max response [13]: -11.3%
- max response [14]: -3.51%
- max response [15]: -17.1%
- outcome [19]: inactive

SMILES: Cc1ccc(Cl)c(Nc2ccccc2C(=O)O)c1Cl
- Potency [1]: inactive
- Potency [2]: inactive
- Potency [3]: inactive
- Potency [4]: inactive
- Potency [5]: inactive
- Potency [6]: inactive
- Potency [16]: inactive
- Potency [7]: inactive
- Potency [8]: inactive
- Potency [9]: inactive
- Potency [17]: inactive
- Potency [10]: inactive
- Potency [18]: inactive
- max response [11]: 2.33%
- outcome [12]: inactive
- max response [13]: -3.9%
- max response [14]: -10.1%
- max response [15]: 3.05%
- outcome [19]: inactive

SMILES: C[C@@H](O)[C@H]1C(=O)N2C(C(=O)O)=C(SCCN=CN)C[C@H]12
- max response [11]: -15.5%
- max response [12]: -4.83%
- max response [14]: -8.98%
- max response [15]: -19.7%

SMILES: CCn1cc(C(=O)O)c(=O)c2cc3c(cc21)OCO3
- Potency [1]: inactive
- Potency [2]: inactive
- Potency [3]: inactive
- Potency [4]: inactive
- Potency [5]: inactive
- Potency [6]: inactive
- Potency [16]: inactive
- Potency [7]: inactive
- Potency [8]: inactive
- Potency [9]: inactive
- Potency [17]: inactive
- Potency [10]: inactive
- Potency [18]: inactive
- max response [11]: -16.9%
- max response [12]: -14.3%
- max response [13]: -9.91%
- max response [14]: -12.7%
- max response [15]: -23.3%

SMILES: COC(=O)[C@@H](N)Cc1ccc(O)c(O)c1
- Potency [1]: inactive
- Potency [2]: inactive
- Potency [3]: inactive
- Potency [4]: inactive
- Potency [5]: inactive
- Potency [6]: inactive
- Potency [16]: inactive
- Potency [7]: inactive
- Potency [8]: inactive
- Potency [9]: inactive
- Potency [10]: inactive
- max response [11]: 0.35%
- max response [12]: -4.7%
- max response [13]: 3.62%
- max response [14]: -3.59%
- max response [15]: -6.82%
